Max response, outcome and Potency data for 15 molecules are collected here from PubChem BioAssay (NCATS).

Where “and” joins values, the source holds several entries; their conditions need not be identical. Identical values can stand only once. Inconclusive results are not listed. A structure can be active in one record and inactive in another. Calls of active or inactive are those of the source. The call rests on the fitted dose curve; in most records, active means well fitted curve in the direction sought with a large enough effect; inconclusive means small, poorly fitted or top-dose-only effect, or another doubt; inactive means no such curve, though single readings can be large; an effect the other way counts as inactive or inconclusive.

Assay [1] concerns NIH3T3. Briefly: Cytotoxic Profiling of Annotated Libraries Using Quantitative High-Throughput Screening (AID 1296008). Further: nearly all actives have a fitted effect of over 60% in size. As to conditions: Five cell lines viability, CellTiter-Glo ATP luminescence, 48-72 h; max response: stronger effect = lower value. In outline: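 Compounds were pin-transferred onto cells and incubated 48 or 72 hr at 37 degree Celsius, 95% humidity. CellTiter-Glo was added, plates sat 10 min at room temperature, then ATP-coupled luminescence was imaged as the viability read-out.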

Assay [2] concerns HACAT. Briefly: qHTS assay to identify novel small-molecules to repurpose for Merkel cell carcinoma treatment (AID 1296009). Further: nearly all actives have a fitted effect of over 60% in size. As to conditions: MCC and control cell lines, CellTiter-Glo viability, 72 h; at 44.8 µM (top of the series) unless noted. The gist of the method:
(§1)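 Cells exposed to NPC (8-point) and MIPE (11-point) compound dilutions for 72 hr at 37 degree celsius; viability read by CellTiter-Glo luminescence, normalized to no-cell and DMSO in-plate controls.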
In general terms: Quantitative high-throughput screening tests each substance at several concentrations.

Assay [3] relates to MCC-13. The description is as above. As to conditions: MCC and control cell lines, CellTiter-Glo viability, 72 h; series mostly up to 46 µM. In outline:
as §1
(Cellular ATP, detected with luciferase, serves as a proxy for viable cell number.)

In assay [4] the test system is MKL-1. The description is as above. As to conditions: MCC and control cell lines, CellTiter-Glo viability, 72 h; series mostly up to 46 µM. In outline: as §1
Assay [5] has as its system MKL-2. The assay is described as above. As to conditions: MCC and control cell lines, CellTiter-Glo viability, 72 h; series mostly up to 46 µM. The gist of the method:
as §1

Assay [6] concerns UISO. The description is as above. As to conditions: MCC and control cell lines, CellTiter-Glo viability, 72 h; series mostly up to 46 µM. In outline: as §1
Assay [7] deals with WaGa. Described as above. As to conditions: MCC and control cell lines, CellTiter-Glo viability, 72 h; series mostly up to 46 µM. The gist of the method:
as §1

The subject of assay [8] is C33A. Briefly: Primary qHTS to identify gynecologic anti-cancer compounds using libraries of approved drugs and bioactive compounds (AID 1345084). Further: nearly all actives have a fitted effect of over 55% in size. As to conditions: Gynecologic cancer cell panel viability, ATPlite luminescence, 48 h; series mostly up to 57.5 µM. In outline: (§2)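 48 h compound exposure at 37 C, 5% CO2; five-point qHTS. ATPlite luminescence readout of cell ATP.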

The test system of assay [9] is CASKI. Described as above. As to conditions: Gynecologic cancer cell panel viability, ATPlite luminescence, 48 h; series mostly up to 57.5 µM. The gist of the method: as §2
Assay [10] relates to Es-2. The description is as above. As to conditions: Gynecologic cancer cell panel viability, ATPlite luminescence, 48 h; series mostly up to 57.5 µM. The gist of the method:
as §2

The subject of assay [11] is HeLa. The description is as above. As to conditions: Gynecologic cancer cell panel viability, ATPlite luminescence, 48 h; series mostly up to 57.5 µM. The gist of the method: as §2
The test system of assay [12] is Hek293T. The assay is described as above. As to conditions: Gynecologic cancer cell panel viability, ATPlite luminescence, 48 h, control line for the selectivity index; series mostly up to 57.5 µM. In outline:
as §2

Assay [13] concerns JEG-3. The description is as above. As to conditions: Gynecologic cancer cell panel viability, ATPlite luminescence, 48 h; series mostly up to 57.5 µM. In outline: as §2
The test system of assay [14] is OV90. The description is as above. As to conditions: Gynecologic cancer cell panel viability, ATPlite luminescence, 48 h; series mostly up to 57.5 µM. In outline:
as §2

For assay [15], the system named is PA-1. The assay is described as above. As to conditions: Gynecologic cancer cell panel viability, ATPlite luminescence, 48 h; series mostly up to 57.5 µM. The gist of the method: as §2
The subject of assay [16] is SKOV3. The description is as above. As to conditions: Gynecologic cancer cell panel viability, ATPlite luminescence, 48 h; series mostly up to 57.5 µM. The gist of the method:
as §2

Assay [17] has as its system MCC-26. Briefly: qHTS assay to identify novel small-molecules to repurpose for Merkel cell carcinoma treatment (AID 1296009). Further: nearly all actives have a fitted effect of over 60% in size. As to conditions: MCC and control cell lines, CellTiter-Glo viability, 72 h; series mostly up to 46 µM. The gist of the method:
as §1

Assay [18] concerns NIH3T3. The description is as above. As to conditions: MCC and control cell lines, CellTiter-Glo viability, 72 h; at 44.8 µM (top of the series) unless noted. In outline: as §1
The subject of assay [19] is CAOV3. Briefly: Primary qHTS to identify gynecologic anti-cancer compounds using libraries of approved drugs and bioactive compounds (AID 1345084). Further: nearly all actives have a fitted effect of over 55% in size. As to conditions: Gynecologic cancer cell panel viability, ATPlite luminescence, 48 h; series mostly up to 57.5 µM. In outline:
as §2

Assay [20] relates to HEK293T. Briefly: qHTS assay to identify novel small-molecules to repurpose for Merkel cell carcinoma treatment (AID 1296009). Further: nearly all actives have a fitted effect of over 60% in size. As to conditions: MCC and control cell lines, CellTiter-Glo viability, 72 h; at 44.8 µM (top of the series). The gist of the method: as §1
On the % scale 0 is the no-effect control and ±100 the full control effect; potency means the concentration at half of the fitted maximal effect.

On to `OC(CN1CCC(Cc2ccc(F)cc2)CC1)c1ccc(Cl)cc1` (stereo not given), for which, in [1], the max response is 0.966% (inactive) and 1.02% (inactive). For the same molecule, the call in assay [2] was inactive. The Potency result in [3], in [4], in assay [5], in assay [6], in assay [7] and in assay [8] was “inactive” throughout. Besides, the Potency entry in [9], in assay [10], in assay [11], in assay [12], in assay [13] and in assay [14] was “inactive” in each case. In addition, the Potency result in [15] and in assay [16] was “inactive” in each case.
In the case of `NC(=O)C1CCCc2c1[nH]c1ccc(Cl)cc21` (stereo not given), the max response in assay [1] was -12.4% (inactive). Besides, the Potency result in assay [3], in assay [17], in assay [4], in assay [5], in assay [6] and in [7] was “inactive” in each case.
Consider `CCCn1c(=O)c2[nH]c(C34CC5CC3C[C@@H](C5)C4)nc2n(CCC)c1=O`, for which, in [1], the max response was -0.656% (inactive). Besides, the Potency entry in assay [3], in assay [17], in assay [4], in [5], in assay [6] and in assay [7] was “inactive” throughout.
With `Nc1ncnc2nc(-c3ccc(N4CCOCC4)nc3)cc(-c3cccc(Br)c3)c12`, the max response in assay [1] was 1.04% (inactive). In addition, the Potency entry in assay [3], in assay [17], in assay [4], in assay [5], in assay [6] and in assay [7] was “inactive” throughout.
With `Cc1cc(SCc2sc(-c3ccc(C(F)(F)F)cc3)nc2C)ccc1OCC(=O)O`, the result in assay [1] and in [18] was inactive. The Potency result in assay [3], in [17], in assay [4], in assay [5], in assay [6] and in assay [7] was “inactive” in each case. Further, the Potency entry in [19], in assay [9], in assay [10], in [11], in assay [12] and in assay [13] was “inactive” in each case. Moreover, the Potency result in assay [14], in [15] and in assay [16] was “inactive” in each case.
As for `O=C(NOC[C@H](O)CO)c1ccc(F)c(F)c1Nc1ccc(I)cc1F`, the Potency in assay [1] was 6.51 µM (active). Further, the outcome in assay [20] was inactive. The Potency entry in assay [17], in assay [8], in [9], in [11], in assay [12] and in assay [13] was “inactive” each time. Besides, the Potency result in assay [15] and in assay [16] was “inactive” each time.
Consider `C[C@H](NC(=O)Cc1cc(F)cc(F)c1)C(=O)N[C@@H]1C(=O)N(C)c2ccccc2-c2ccccc21`, for which the max response in assay [1] is -12.2% (inactive) and -1.62% (inactive). Moreover, in assay [2], the molecule was classed as inactive. For the same molecule, the Potency entry in assay [3], in [17], in [4], in [6], in [8] and in [19] was “inactive” throughout. Besides, the Potency entry in assay [9], in assay [10], in assay [11], in assay [12], in assay [13] and in assay [14] was “inactive” each time. In addition, the Potency entry in assay [15] and in assay [16] was “inactive” throughout.
For the molecule `Cc1ccccc1C(OCCN(C)C)c1ccccc1` (stereo not given), the max response in [1] was -2.58% (inactive) and 4.52% (inactive). Besides, in [2], the molecule was called inactive. Further, the Potency result in assay [3], in assay [4], in [5], in assay [6], in assay [7] and in [8] was “inactive” throughout. For the same molecule, the Potency result in assay [9], in assay [10], in assay [11], in assay [12], in assay [13] and in assay [15] was “inactive” in each case. Moreover, in assay [16], the Potency result is “inactive”.
Regarding `O=C(C1CC1)N1CC[C@@H](Cn2c(-c3ccc(-c4ccc5occc5c4)cc3)nc3cnccc32)C1`, the max response in assay [1] was 1.4% (inactive). Moreover, the Potency result in assay [3], in assay [17], in assay [4], in assay [5], in [6] and in [7] was “inactive” each time.
In the case of `Clc1ccc(Nc2nnc(Cc3ccncc3)c3ccccc23)cc1`, the max response in assay [1] is -1.18% (inactive) and -1.64% (inactive). Also, the outcome in assay [2] was inactive. Moreover, the Potency entry in assay [3], in assay [6], in assay [8], in assay [19], in assay [9] and in assay [10] was “inactive” each time. The Potency entry in assay [11], in [12], in [13], in assay [14], in assay [15] and in assay [16] was “inactive” throughout. The Potency result in assay [5] was “inactive and 13.3 µM (active)”.
In the case of `CNCc1ccc(-c2[nH]c3cc(F)cc4c3c2CCNC4=O)cc1`, in assay [1], the max response is -1.23% (inactive) and -23.6% (inactive). The outcome in [2] was inactive. Moreover, the Potency result in [3], in [17], in assay [4], in assay [7], in assay [8] and in assay [9] was “inactive” throughout. For the same molecule, the Potency entry in [10], in assay [11], in [12], in [13], in [14] and in [15] was “inactive” each time. For the same molecule, the Potency entry in assay [16] is “inactive”.
Turning to `Cc1csc(NC(=O)c2sc3nc4c(c(C(F)(F)F)c3c2N)CCC4)n1`, the max response in assay [1] was -3.35% (inactive) and -3.51% (inactive). For the same molecule, the molecule was called inactive in assay [2]. The Potency entry in assay [3], in assay [17], in assay [4], in assay [5], in assay [6] and in assay [7] was “inactive” each time. The Potency was 2.51 µM (active) in assay [10], 2.82 µM (active) in assay [11], 3.55 µM (active) in assay [12] and 12.6 µM (active) in [14].
Take `COc1ccc(CC2=NN3C([C@@H](CCc4ccccc4)[C@@H](C)O)=NC(C)C3C(=O)N2)cc1OC` (stereo not given in full): the max response in assay [1] is 0.654% (inactive). The Potency result in [3], in assay [17], in [4], in [5], in [6] and in assay [7] was “inactive” throughout.
Consider `CC[C@@H](C)[C@H](NC(=O)[C@H](CC1CCCCC1)NC(=O)c1ccno1)C(=O)N1CCC2(CCc3ccccc32)CC1`, for which the max response in assay [1] is -7.84% (inactive) and -2.63% (inactive). Further, the molecule was classed as inactive in assay [2]. Further, the Potency entry in [3], in assay [4], in [5], in assay [6], in assay [7] and in assay [8] was “inactive” in each case. Besides, the Potency result in assay [19], in [9], in assay [10], in assay [11], in assay [12] and in assay [13] was “inactive” each time. Moreover, the Potency entry in assay [14], in assay [15] and in [16] was “inactive” throughout.
As to `Nc1cccc(S(=O)(=O)N2CCCN(S(=O)(=O)c3ccc4c(c3)OCCO4)CC2)c1`, the max response in [1] is -8.98% (inactive). Moreover, the Potency result in assay [3], in assay [17], in [4], in assay [5], in assay [6] and in assay [7] was “inactive” in each case.
